Data as given in PubChem BioAssay (Tox21).
Inconclusive results are not listed. Calls of active or inactive are those of the source. Unless noted, the call rests on the fitted dose curve; in most records, active means well fitted curve in the direction sought with a large enough effect in the repeat runs; inconclusive means weak or mixed curves; inactive means no such curve, though single readings can be large; an effect the other way counts as inactive or inconclusive.

Key:
[1] = qHTS assay to identify small molecule antagonists of the glucocorticoid receptor (GR) signaling pathway - cell viability counter screen (AID 720693); further: nearly all actives have a fitted effect of over 55% in size
[2] = qHTS assay for identifying genotoxic compounds that show differential cytotoxicity against isogenic chicken DT40 cell lines with known DNA damage response pathways - wild type cell line (AID 743012); further: nearly all actives have a fitted effect of over 60% in size; further: potency means the concentration at half of the fitted maximal effect
In short: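 300 wt DT40 cells/well; cpd (DMSO) pintool-transferred after ~0.5 h at 37 C/5% CO2; 40 h incubation; CellTiter-Glo added, 30 min RT; luminescence read.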

[3] = qHTS assay for identifying genotoxic compounds that show differential cytotoxicity against isogenic chicken DT40 cell lines with known DNA damage response pathways - Rev3 mutant cell line (AID 743014); further: nearly all actives have a fitted effect of over 55% in size; further: potency means the concentration at half of the fitted maximal effect
[4] = qHTS assay for identifying genotoxic compounds that show differential cytotoxicity against isogenic chicken DT40 cell lines with known DNA damage response pathways - Rad54/Ku70 mutant cell line (AID 743015); further: nearly all actives have a fitted effect of over 60% in size; further: potency means the concentration at half of the fitted maximal effect
[5] = qHTS assay to identify small molecule antagonists of the androgen receptor (AR) signaling pathway - cell viability counter screen (AID 743033; further: nearly all actives have a fitted effect of over 45% in size)
[6] = qHTS assay to identify small molecule antagonists of the androgen receptor (AR) signaling pathway using the MDA cell line - cell viability counter screen (AID 743041; further: nearly all actives have a fitted effect of over 45% in size)
In short: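 qHTS viability read-out; MDA-kb2 AR-luc; R1881-stimulated; 16 h exposure at 37C, 0% CO2; CellTiter-Fluor, 30 min; fluorescence intensity.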

[7] = qHTS assay to identify small molecule antagonists of the thyroid receptor (TR) signaling pathway - cell viability counter screen (AID 743064); further: nearly all actives have a fitted effect of over 50% in size
In short: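 GH3.TRE-Luc cells, 4 h pre-plating; cpd + T3 1 nM final; 37 °C 23.5 h; CellTiter-Fluor 30 min; fluorescence read.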

[8] = qHTS assay to identify small molecule antagonists of the thyroid receptor (TR) signaling pathway (AID 743065); further: nearly all actives have a fitted effect of over 55% in size; further: potency means the concentration at half of the fitted maximal effect
In short: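 GH3.TRE-Luc rat pituitary cells carrying two TR response elements driving luciferase were plated for 4 h, given compound plus 1 nM T3 (final), and incubated 23.5 h at 37 C. ONE-Glo luminescence measured reporter inhibition; CellTiter-Fluor fluorescence tracked cytotoxicity.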

[9] = tested on: thyroid hormone receptor (rat, GH3 cells); experiment: qHTS assay to identify small molecule agonists of the thyroid receptor (TR) signaling pathway (AID 743066; calls by dose curve)
[10] = molecular target: Estrogen receptor (Homo sapiens) (UniProt P03372); experiment: qHTS assay to identify small molecule antagonists of the estrogen receptor alpha (ER-alpha) signaling pathway (AID 743069; active means well fitted curve in the direction sought with a large enough effect in the signal ratio in the repeat runs, not every such curve was filed as active; the % refers to the signal ratio)
In short: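 Screening used a UAS-driven beta-lactamase reporter integrated into HEK293 cells expressing ER-alpha, stimulated with 17beta-estradiol alongside test compounds over 18 hr at 37C; signal came from LiveBLAzer B/G FRET fluorescence.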

[11] = qHTS assay to identify small molecule antagonists of the estrogen receptor alpha (ER-alpha) signaling pathway - cell viability counter screen (AID 743074; calls by dose curve; further: nearly all actives have a fitted effect of over 45% in size)
[12] = molecular target: Estrogen receptor (Homo sapiens) (UniProt P03372); experiment: qHTS assay to identify small molecule agonists of the estrogen receptor alpha (ER-alpha) signaling pathway (AID 743075; calls by dose curve)
[13] = molecular target: Estrogen receptor (Homo sapiens) (UniProt P03372); experiment: qHTS assay to identify small molecule agonists of the estrogen receptor alpha (ER-alpha) signaling pathway using the BG1 cell line (AID 743079); further: nearly all actives have a fitted effect of over 20% in size; further: potency means the concentration at half of the fitted maximal effect
[14] = qHTS assay to identify small molecule antagonists of the estrogen receptor alpha (ER-alpha) signaling pathway using the BG1 cell line (AID 743080; calls by dose curve;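 further: BG1 cells stimulated with 17beta-estradiol alongside compound; series mostly up to about 70 µM; nearly all actives have a fitted effect of over 25% in size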)
In short: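 Quantitative HTS on the Tox21 10K library: BG1 cells with endogenous ER-alpha and ERE-luciferase reporter, 17beta-estradiol stimulation, 21.5 h compound exposure, luminescence endpoint with parallel fluorescence cytotoxicity counter-read.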

[15] = qHTS assay to identify small molecule antagonists of the estrogen receptor alpha (ER-alpha) signaling pathway using the BG1 cell line - cell viability counter screen (AID 743081);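 further: compound given together with 17beta-estradiol as the ER stimulus; series mostly up to about 70 µM; nearly all actives have a fitted effect of over 45% in size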
Aromatase (Homo sapiens) = Aromatase (Homo sapiens) (UniProt P11511); experiment: qHTS assay to identify aromatase inhibitors (AID 743083); further: series mostly up to about 70 µM; nearly all actives have a fitted effect of over 55% in size
[16] = molecular target: Androgen receptor (Homo sapiens) (UniProt P10275); experiment: qHTS assay to identify small molecule antagonists of the androgen receptor (AR) signaling pathway (AID 743035; active means well fitted inhibition curve with a large enough effect in the signal ratio in the repeat runs, not every such curve was filed as active; the % refers to the signal ratio)
In short: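 In this cell-based reporter screen, compounds were tested in concentration series against R1881-activated HEK293 cells expressing beta-lactamase under UAS control; after 16 h at 37C, FRET substrate was added and fluorescence read 2 h later.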

[17] = molecular target: Androgen receptor (Homo sapiens) (UniProt P10275); experiment: qHTS assay to identify small molecule agonists of the androgen receptor (AR) signaling pathway (AID 743036; active means well fitted activation curve with a large enough effect in the signal ratio in the repeat runs, with a control signal flat, not every such curve was filed as active; the % refers to the signal ratio)
In short: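 AR-bla HEK293 cells, 2,000/well; 4 h preincubation 37C/5% CO2; compound (DMSO) 16 h at 37C; LiveBLAzer B/G FRET substrate 2 h RT; fluorescence intensity read-out.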

[18] = molecular target: Androgen receptor (Homo sapiens) (UniProt P10275); experiment: qHTS assay to identify small molecule agonists of the androgen receptor (AR) signaling pathway using the MDA cell line (AID 743040; further: nearly all actives have a fitted effect of over 20% in size)
In short: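 Agonist activity is measured as luciferase luminescence in human MDA-kb2 cells whose MMTV reporter responds to both AR and GR. Compounds in DMSO incubate 16 h at 37C, 0% CO2, and ONE-Glo is read after 30 min.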

[19] = molecular target: Androgen receptor (Homo sapiens) (UniProt P10275); experiment: qHTS assay to identify small molecule antagonists of the androgen receptor (AR) signaling pathway using the MDA cell line (AID 743042; further: nearly all actives have a fitted effect of over 55% in size)
In short: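 MDA-kb2 cells (human breast carcinoma, stably carrying an MMTV-luciferase reporter responsive to AR and GR) were plated at 3,000 cells/well and preincubated 5 hr at 37C, then given compound plus R1881 agonist for 16 h. ONE-Glo luminescence was read.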

Measured: Potency

Chain of Estrogen receptor (Homo sapiens) (P03372 whole entry, looked up): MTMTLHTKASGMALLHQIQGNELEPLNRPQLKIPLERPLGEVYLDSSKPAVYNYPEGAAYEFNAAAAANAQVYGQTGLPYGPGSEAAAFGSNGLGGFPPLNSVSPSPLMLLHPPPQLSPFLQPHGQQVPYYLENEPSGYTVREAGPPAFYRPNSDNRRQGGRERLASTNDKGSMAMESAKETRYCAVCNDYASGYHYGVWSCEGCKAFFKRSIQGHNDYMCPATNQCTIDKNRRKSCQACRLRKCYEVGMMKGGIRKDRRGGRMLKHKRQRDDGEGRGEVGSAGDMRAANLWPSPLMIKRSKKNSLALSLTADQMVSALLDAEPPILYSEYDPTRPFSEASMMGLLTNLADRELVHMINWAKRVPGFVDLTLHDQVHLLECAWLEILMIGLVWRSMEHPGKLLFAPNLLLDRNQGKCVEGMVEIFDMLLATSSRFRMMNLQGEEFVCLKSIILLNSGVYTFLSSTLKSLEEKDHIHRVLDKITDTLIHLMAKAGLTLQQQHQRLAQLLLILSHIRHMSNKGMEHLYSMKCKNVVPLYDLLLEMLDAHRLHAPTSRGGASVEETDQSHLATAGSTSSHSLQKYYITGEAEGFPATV
Chain of Aromatase (Homo sapiens) (P11511 whole entry, looked up): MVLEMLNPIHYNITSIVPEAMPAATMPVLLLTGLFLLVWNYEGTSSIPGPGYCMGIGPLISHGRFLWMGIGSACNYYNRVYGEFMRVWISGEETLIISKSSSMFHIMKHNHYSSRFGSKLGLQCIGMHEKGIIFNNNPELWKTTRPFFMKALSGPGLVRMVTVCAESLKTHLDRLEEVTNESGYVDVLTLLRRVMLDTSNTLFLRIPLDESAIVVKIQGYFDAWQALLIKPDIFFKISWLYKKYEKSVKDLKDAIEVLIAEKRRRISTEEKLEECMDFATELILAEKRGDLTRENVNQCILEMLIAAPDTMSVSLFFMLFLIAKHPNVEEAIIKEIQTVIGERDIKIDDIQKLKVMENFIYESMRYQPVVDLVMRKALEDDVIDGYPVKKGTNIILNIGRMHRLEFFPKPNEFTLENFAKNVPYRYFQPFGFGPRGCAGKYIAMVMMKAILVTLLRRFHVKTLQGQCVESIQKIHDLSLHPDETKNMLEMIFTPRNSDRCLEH
Chain of Androgen receptor (Homo sapiens) (P10275 whole entry, looked up): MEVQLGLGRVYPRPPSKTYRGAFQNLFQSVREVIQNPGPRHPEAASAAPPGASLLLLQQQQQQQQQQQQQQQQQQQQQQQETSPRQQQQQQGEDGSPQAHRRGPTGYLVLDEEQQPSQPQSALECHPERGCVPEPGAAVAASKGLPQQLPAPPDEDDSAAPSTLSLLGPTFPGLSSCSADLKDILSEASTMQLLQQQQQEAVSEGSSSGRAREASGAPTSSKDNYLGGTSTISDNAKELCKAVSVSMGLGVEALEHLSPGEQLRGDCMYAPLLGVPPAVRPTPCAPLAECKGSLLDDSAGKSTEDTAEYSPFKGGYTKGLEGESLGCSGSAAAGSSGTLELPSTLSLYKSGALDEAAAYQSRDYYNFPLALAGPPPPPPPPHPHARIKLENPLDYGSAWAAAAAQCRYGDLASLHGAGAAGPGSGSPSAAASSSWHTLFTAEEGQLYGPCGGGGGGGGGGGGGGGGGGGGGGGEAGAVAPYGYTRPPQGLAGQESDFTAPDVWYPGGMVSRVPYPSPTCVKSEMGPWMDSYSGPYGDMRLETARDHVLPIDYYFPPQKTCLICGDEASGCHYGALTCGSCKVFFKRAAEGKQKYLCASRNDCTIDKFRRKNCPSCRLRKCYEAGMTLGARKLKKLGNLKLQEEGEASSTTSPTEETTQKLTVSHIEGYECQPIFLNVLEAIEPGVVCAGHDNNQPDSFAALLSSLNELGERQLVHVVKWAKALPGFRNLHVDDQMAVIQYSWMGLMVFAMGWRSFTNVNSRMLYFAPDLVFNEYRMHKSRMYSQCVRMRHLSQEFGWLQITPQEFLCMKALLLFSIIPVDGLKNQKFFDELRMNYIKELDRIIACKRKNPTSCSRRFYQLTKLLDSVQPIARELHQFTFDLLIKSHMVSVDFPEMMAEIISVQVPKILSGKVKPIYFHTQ

OCC(O)c1ccccc1 (stereo unspecified)
inactive: [1] | [2] | [3] | [4] | [5] | [6] | [7] | [8] | [9] | [10] | [11] | [12] | [13] | [14] | [15] | Aromatase (Homo sapiens)

CCCC(=O)OCCC(C)C
inactive: [1] | [2] | [3] | [4] | [5] | [16] | [17] | [18] | [6] | [19] | [7] | [8] | [9] | [10] | [11] | [12] | [13] | [14] | [15] | Aromatase (Homo sapiens)

CCOCCn1c(N2CCCN(C)CC2)nc2ccccc21
inactive: [1] | [2] | [3] | [4] | [5] | [16] | [18] | [6] | [19] | [7] | [8] | [9] | [15]

O=[N+]([O-])c1ccccc1CCO
inactive: [1] | [2] | [3] | [4] | [5] | [6] | [7] | [8] | [9] | [11] | [15] | Aromatase (Homo sapiens)

CC1(C)CC(=O)CC(C)(C)N1
inactive: [1] | [2] | [3] | [4] | [5] | [6] | [7] | [8] | [9] | [11] | [12] | [13] | [14] | [15] | Aromatase (Homo sapiens)

CCCCOc1ccc(N)cc1
inactive: [1] | [2] | [3] | [4] | [5] | [6] | [7] | [8] | [9] | [11] | [12] | [15] | Aromatase (Homo sapiens)

Cc1ccccc1CCO
inactive: [1] | [2] | [3] | [4] | [5] | [6] | [7] | [8] | [9] | [11] | [12] | [13] | [14] | [15] | Aromatase (Homo sapiens)

CC(=O)Nc1ccccc1O
inactive: [1] | [2] | [3] | [4] | [5] | [6] | [7] | [8] | [9] | [11] | [15] | Aromatase (Homo sapiens)

CC(=O)Nc1cccc(N)c1
inactive: [1] | [2] | [3] | [4] | [5] | [6] | [7] | [8] | [9] | [10] | [11] | [12] | [13] | [14] | [15] | Aromatase (Homo sapiens)

Cc1c(Cl)cccc1[N+](=O)[O-]
inactive: [1] | [2] | [3] | [4] | [5] | [6] | [7] | [8] | [9] | [11] | [15] | Aromatase (Homo sapiens)

CC(=O)Nc1ccn(C2COC(COC(=O)c3ccccc3)O2)c(=O)n1 (stereo unspecified)
inactive: [1] | [5] | [6] | [7] | [9] | [15]
active: [2] 9.44 µM | [3] 13.3 µM | [4] 11.9 µM | [8] 16.8 µM

CC(COc1ccccc1)NC(C)C(O)c1ccc(O)cc1 (stereo unspecified)
inactive: [1] | [2] | [3] | [4] | [5] | [6] | [7] | [8] | [9] | [10] | [11] | [12] | [13] | [14] | [15] | Aromatase (Homo sapiens)

CC(C)CCCCCCCOC(=O)c1ccc(C(=O)OCCCCCCCC(C)C)c(C(=O)OCCCCCCCC(C)C)c1
inactive: [1] | [2] | [3] | [4] | [5] | [6] | [7] | [8] | [9] | [11] | [15] | Aromatase (Homo sapiens)

C1CCN(CN2CCCCC2)CC1
inactive: [1] | [2] | [3] | [4] | [5] | [6] | [7] | [8] | [9] | [11] | [12] | [13] | [14] | [15] | Aromatase (Homo sapiens)

Nc1ccc(-c2ccc(F)cc2)cc1
inactive: [1] | [5] | [6] | [7] | [8] | [9] | [11] | [12] | [15] | Aromatase (Homo sapiens)
active: [2] 68.6 µM | [3] 48.6 µM | [4] 68.6 µM | [13] 54.5 µM

CC(C)(O)C(=O)O
inactive: [1] | [2] | [3] | [4] | [5] | [6] | [7] | [8] | [9] | [11] | [15]

O=[N+]([O-])c1cccc(I)c1
inactive: [1] | [2] | [3] | [4] | [5] | [6] | [7] | [8] | [9] | [11] | [12] | [13] | [14] | [15] | Aromatase (Homo sapiens)

C=Cc1ccc(C=C)cc1
inactive: [1] | [2] | [3] | [4] | [5] | [6] | [7] | [8] | [9] | [12] | [13] | [14] | [15] | Aromatase (Homo sapiens)

CCCCCC1CCC(=O)O1 (stereo unspecified)
inactive: [1] | [2] | [3] | [4] | [5] | [6] | [7] | [8] | [9] | [11] | [12] | [13] | [14] | [15] | Aromatase (Homo sapiens)
